Bioassay records as filed in PubChem BioAssay.
An excerpt weighted towards active compounds, which were near 6% of everything screened.
Tau fibril FP: qHTS for Inhibitors of Tau Fibril Formation, Fluorescence Polarization; AID 1468, 2008; Potency, µM (series often up to 57.7 µM), actives largely listed as inhibitors; Microtubule-associated protein tau (Homo sapiens), P10636; 280,000 tested, 0.39% active; K18 P301L tau heparin fibrillization, Alexa594 FP, 6 h; further: nearly all actives have a fitted effect of over 55% in size
Target sequence (P10636 561-689 P618L limits assumed): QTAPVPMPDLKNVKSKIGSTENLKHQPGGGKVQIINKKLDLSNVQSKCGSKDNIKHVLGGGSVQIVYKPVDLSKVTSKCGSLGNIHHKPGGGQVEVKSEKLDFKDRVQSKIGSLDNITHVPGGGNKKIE
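Quantitative HTS format: compounds meet 15 uM recombinant K18 P301L tau and Alexa 594-tau tracer in 100 mM sodium acetate pH 7; 20 uM heparin triggers fibrillization at 37 C over 6 hr; FP gives the signal.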
PLK1 PBD inh: qHTS for Inhibitors of PLK1-PDB (polo-like kinase 1 - polo-box domain): Primary Screen; Plk1 PBD binding of FITC phosphopeptide, fluorescence polarization; Potency, µM, actives largely listed as inhibitors; 360,000 tested, 2.8% active; Serine/threonine-protein kinase PLK1 (Homo sapiens), P53350; further: series mostly up to about 57 µM; nearly all actives have a fitted effect of over 65% in size
Sfp PPTase inh: qHTS Assay for Inhibitors of Bacillus subtilis Sfp phosphopantetheinyl transferase (PPTase). Biochemical Sfp PPTase activity, qHTS. AID 1490, 2009. 310,000 tested, 3.5% active. 4'-phosphopantetheinyl transferase ffp (Bacillus subtilis), Q9F4F7. Potency, µM, usual class: inhibitors;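 further: the enzyme is Sfp with the accession as filed and its product quenches rhodamine fluorescence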
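Step 1, compound plus 15 nM Sfp-PPTase, 15 min, room temperature. Step 2, add rhodamine-CoA (5 uM) and BHQ-2-YbbR (12.5 uM). Step 3, read 525/598 nm fluorescence at 0 and 30 min.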
VDR inhibitor: Inhibitors of the vitamin D receptor (VDR): qHTS | VDR-SRC2-3 peptide fluorescence polarization, 2 h | Potency, µM, usual class: inhibitors | 400,000 tested, 0.93% active | AID 504847, 2011
Target sequence (P11473 whole entry, looked up): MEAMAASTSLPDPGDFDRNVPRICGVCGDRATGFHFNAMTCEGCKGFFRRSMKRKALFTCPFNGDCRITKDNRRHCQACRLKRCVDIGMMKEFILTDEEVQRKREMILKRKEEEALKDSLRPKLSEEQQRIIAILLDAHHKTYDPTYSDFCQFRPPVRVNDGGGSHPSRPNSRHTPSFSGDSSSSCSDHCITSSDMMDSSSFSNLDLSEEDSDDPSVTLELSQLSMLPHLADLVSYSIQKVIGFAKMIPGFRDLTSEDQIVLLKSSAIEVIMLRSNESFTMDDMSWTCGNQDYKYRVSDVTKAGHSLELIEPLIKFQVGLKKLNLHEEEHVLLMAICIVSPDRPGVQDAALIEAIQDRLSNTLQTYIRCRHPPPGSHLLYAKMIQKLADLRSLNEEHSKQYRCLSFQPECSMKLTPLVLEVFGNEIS
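After 23 nl compound addition and a short centrifugation, plates sat for 2 hours at ambient temperature; polarization of fluorescence then indicated loss of VDR binding to peptide SRC2-3.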
Tau fluor counter: Counterscreen qHTS for Inhibitors of Tau Fibril Formation, Fluorescence Polarization. tau K18 P301L Alexa594 fluorescence, heparin fibrillization. Potency, µM (top dose mostly 57.7 µM). 280,000 tested, 0.93% active; further: nearly all actives have a fitted effect of over 55% in size
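Human K18 P301L tau (15 uM unlabeled plus 0.24 uM Alexa 594-labeled, final) in 100 mM sodium acetate pH 7 was mixed with compound and 20 uM heparin and incubated 6 hr at 37 C.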
Tau ThT inhib: qHTS for Inhibitors of Tau Fibril Formation, Thioflavin T Binding. Potency, µM (titrated, usually from 57.4 µM), hits mostly inhibitors. Microtubule-associated protein tau (Homo sapiens), P10636. 270,000 tested, 2.1% active. recombinant tau K18 P301L (four-repeat tau fragment), heparin-induced fibrillization, ThT fluorescence; further: nearly all actives have a fitted effect of over 55% in size
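Heparin-induced fibrillization of the P301L-mutant K18 repeat-domain fragment of human tau was followed by ThT binding in quantitative high-throughput format.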
Hits are given with their value; 0 = inactive; ? = inconclusive; - = no result given; [ ] = dose if it differs, or a comment. The call rests on the fitted dose curve; in most records, active means well fitted curve in the direction sought with a large enough effect; inconclusive means small, poorly fitted or top-dose-only effect, or another doubt; inactive means no such curve, though single readings can be large; an effect the other way counts as inactive or inconclusive.

SMILES	Tau fibril FP	PLK1 PBD inh	Sfp PPTase inh	VDR inhibitor	Tau fluor counter	Tau ThT inhib
C=CCSC(=C(C#N)C#N)c1cc2c([nH]1)CCCC2	0	0	0	0	?	10µM
c1csc(-c2nc(NCC3CCCO3)c3ccccc3n2)c1 (stereo not drawn)	-	0	0	0	-	-
COc1ccc(S(=O)(=O)Nc2ccc(-c3ccc4nncn4n3)cc2)c(OC)c1	-	18.9µM	-	?	-	-
COc1ccc(C(=O)N(C)c2c(C)n(C)n(-c3ccccc3)c2=O)cc1OC	0	0	0	0	0	0
O=C(COc1ccc2ccccc2c1)Nc1cccc(C(=O)Nc2ccccc2C(=O)O)c1	0	24µM	0	0	0	0
CN(C)/N=C/C=C1\CCC/C(=C/c2cccs2)C1=O	0	0	0	?	0	0.63µM
COC(=O)[C@H]1C[C@H]2CC[C@H](O)C[C@H]2N1Cc1c(F)cccc1Cl	0	-	0	-	0	0
CC(C)(C)N(Cc1ccccc1)C(=O)COC(=O)CSc1ccc([N+](=O)[O-])cc1	-	11.9µM	-	0	-	-
CCOc1ccc(C(=S)N2CCCC2)cc1	0	0	0	0	0	0
C=CC1=C(C)C2=NC1=CC1=NC(=CC3=NC(=CC4=NC(=C2)C(C)=C4CCC(=O)O)C(CCC(=O)O)=C3C)C(C=C)=C1C.[Zn]	20µM	-	4.5µM	?	14µM[quencher]	6.3µM
COc1ccc(C)cc1-n1nnc(C(=O)Nc2cccc(SC)c2)c1C	0	-	-	0	0	0
CCCCNC(=O)c1nc(C2CCN(S(=O)(=O)c3ccc(S(C)(=O)=O)cc3)CC2)oc1-c1ccccc1	-	0	-	-	-	-
CC1CCCCN1C(=O)COc1ccccc1F (stereo not drawn)	0	27µM	0	0	0	0
COc1ccccc1N(C)S(=O)(=O)c1ccc(C(=O)Nc2cc(OC)c(OC)c(OC)c2)cc1	-	0	-	0	-	-
CSc1nc(N(CCO)CCO)c2sc3nc(-c4ccco4)c4c(c3c2n1)CCC4	?	?	18µM	0	?	25µM
CCC(C(=O)NC(C)(C)C)n1c(-c2ccc3c(c2)OCO3)nc2ccccc21 (stereo not drawn)	-	0	-	-	-	-
CCCCCn1c(SCCN2CCOCC2)nc2c1c(=O)[nH]c(=O)n2C	0	29.9µM	50.1µM	0	0	0
COc1ccc(CNC(=O)c2ccc3c(c2)NC(=O)C(C)S3)cc1 (stereo not drawn)	?	13.4µM	22.4µM	?	0	?
CCOc1ccc(C(=S)N2CCCC2)c(OCC)c1	-	11.9µM	50.1µM	?	-	-
Cc1ccccc1CN1[C@@H](CC2CCCCC2)COCCS1(=O)=O	-	27µM	0	?	-	-
CCC(=O)Nc1cccc(C2=NOC3(C2)C[C@@H](C(N)=O)N(C(=O)COc2ccc(Cl)cc2)C3)c1 (stereo partly drawn)	0	0	0	0	0	0
c1ccc(Nc2nc(-c3ccccc3)nc3ccccc23)cc1	-	0	0	0	-	-
Nc1nn2c(-c3ccccc3)cc(=O)[nH]c2c1N=Nc1ccc(Br)cc1	0	?	0	0	0	2.2µM
CCOC(=O)Cc1csc(-n2sc3ccccc3c2=O)n1	28.2µM	2.99µM	6.31µM	15.8µM	?	28.2µM
COc1cccc(N2C(=O)CC(Nc3ccc(N4CCOCC4)cc3)C2=O)c1 (stereo not drawn)	0	0	?	0	0	14µM
SMILES	Tau fibril FP	PLK1 PBD inh	Sfp PPTase inh	VDR inhibitor	Tau fluor counter	Tau ThT inhib
COc1cccc(C(=O)NC(=S)Nc2nnn(C)n2)c1	0	0	50µM	0	0	0
COc1ccc(C(=O)/C=C/c2ccccc2)c(OC)c1	0	0	0	0	0	?
CN(C)CCC(=O)c1ccc2c(c1)OCO2	?	18.9µM	0	79.4µM	0	?
COc1ccc(S(=O)(=O)/N=C2\C=C(Nc3ccc(O)cc3)C(=O)c3ccccc32)cc1	-	0	0	0	-	-
Cc1cc(C)c(Cn2c(CCNC(=O)c3ccco3)nc3ccccc32)c(C)c1	0	-	-	0	0	0
O=C1C2C3C=CC(C3)C2C(=O)N1/N=C/c1ccc(-c2ccccc2[N+](=O)[O-])o1 (stereo not drawn)	0	0	0	0	0	?
Cc1cccc2nc(CSCc3ccco3)cn12	0	?	32µM	0	0	?
O=[N+]([O-])c1ccc(N/N=C/c2ccccc2)c(F)c1	0	0	0	0	?	7.1µM
O=C1C2C3C=CC(C3)C2C(=O)N1/N=C/c1cn(Cc2ccccc2)c2ccccc12 (stereo not drawn)	0	0	0	0	0	0
COc1ccc(CN2CCN(C(=O)c3ccccc3C(=O)c3ccccc3)CC2)cc1F	-	0	-	-	-	-
CCOC(=O)c1c(S(=O)(=O)N2CCN(c3ccccc3OC)CC2)c(C)n(C)c1C	0	-	-	0	0	0
COc1ccccc1NCC(=O)N/N=C/C=C/c1ccccc1	0	0	0	0	?	14.1µM
COc1ccc(-c2cn3cc(C)ccc3n2)cc1F	0	9.5µM	0	?	0	?
Cc1ccc(NC(=O)CNc2ccc(Cl)c(Cl)c2)cc1S(=O)(=O)N(C)C	0	0	0	0	15.8µM[quencher]	0
CC1CCCN(C(=O)c2cc3c(=O)n(C)c4ccccc4c3s2)C1 (stereo not drawn)	0	-	-	0	0	0
O=c1[nH][nH]c(=S)n1C1CCCCC1	?	3µM	2.8µM	35µM	0	32µM
